Laboratory results published in PubChem BioAssay (NCI).
Where “and” joins values, the source holds several entries; their conditions need not be identical. Identical values can stand only once. Compounds without any hit were thinned out: in the full panel of roughly 83,000, 20% have a hit.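 Negative percent growth values reflect cell death: -40 means 40% of the cells present at the start died, and -100 means all died.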 Values without a mark were called inactive. Calls of active or inactive are those of the source. The calls were made as follows: active = growth percent below 10; inactive = the rest.

system: MDA-MB-468 breast; experiment: NCI-60 one-dose screen, 48 h (100 = growth as untreated, 0 = no growth, -100 = all killed); settings: 10 µM unless noted

Row | Compound | growth
1 | CCCCCN(CCCCC)CCC[C@@H](C)[C@H]1CC[C@H]2[C@@H]3[C@H](OCCCN)C[C@@H]4C[C@H](OCCCN)CC[C@]4(C)[C@H]3C[C@H](OCCCN)[C@]12C | 71.1%
2 | CS(=O)CC1=NC(=N)N=C1CS(C)=O (stereo not given) | 88.5%
3 | CN1CCOCCN(C)Cc2ccc3ccc(cc3c2)CN(C)CCOCCN(C)Cc2ccc3ccc(cc3c2)C1 | 52.9%
4 | O=C(NNC(=S)Nc1ccccc1)c1ccccn1 | 51.2%
5 | Cc1cc(=O)[nH]c(N/N=C/c2cc(Br)ccc2O)n1 | 3.37% (active)
6 | CCN(CC)c1ccc(CN(CC(=O)c2ccc(Cl)c(Cl)c2)Cc2ccccc2)cc1 | 91.9%
7 | O=C1C=CC(=O)N1c1cccc(Cl)c1 | 86.7%
8 | COc1ccc(Cn2cc3c(c2-c2cc(OC)c(OC)c(OC)c2)CCCc2cnoc2-3)cc1N | 46.7%
9 | Cc1oc(-c2ccc(Cl)cc2)nc1C1=NN(C(=O)c2ccncc2)C(c2ccccc2)C1 (stereo not given) | 108%
10 | CC(C)c1ccc(Cc2cnc(NC(=O)c3cc(Br)cs3)s2)cc1 | -4.52% (active)
11 | O=C(CCCCCCN1CC(=O)N2[C@@H](C3CC3)c3[nH]c4ccccc4c3C[C@H]2C1=O)NO | 64.6%
12 | COc1cc(-c2nc3nc4sc(C)c(C)c4c(=O)n3[nH]2)cc(OC)c1OC | 75.5%
13 | Cc1ccc(CC(=O)O)c(C)c1 | 112%
14 | O=C(Nc1cccc(-c2ccc(Cl)c(C(F)(F)F)c2)c1)C1CCN(Cc2cccc3cccnc23)CC1 | -5.03% (active)
15 | N#C/C(=C\c1c(-c2ccccc2)[nH]c2ccccc12)C(=O)c1ccccc1 | 86.9%
16 | O=C(/C=C/c1ccco1)Nc1ncc(Cc2ccc(F)cc2)s1 | 21.5%
17 | COc1ccc([C@H]2[C@H](O)C(=O)N2c2cc(OC)c(OC)c(OC)c2)cc1F | 26.4%
18 | O=C(CNC1CCCCC1)Nc1ccc(-c2nc3ccccc3s2)cc1 | 35.9%
19 | O=C1[C@@H]2Cc3c([nH]c4ccccc34)[C@@H](c3ccc(Cl)cc3)N2C(=O)CN1C1CCN(Cc2c(F)cccc2F)CC1 | 40.3%
20 | Cc1ccc2oc(=O)cc(C3c4ccc([nH]4)C(c4cc(=O)oc5ccc(C)cc45)c4ccc([nH]4)C(c4cc(=O)oc5ccc(C)cc45)c4ccc([nH]4)C(c4cc(=O)oc5ccc(C)cc45)c4ccc3[nH]4)c2c1 (stereo not given) | -28.6% (active)

Row | Compound | growth
21 | COc1ccc(/C(=N\N)C(=O)c2ccccc2)cc1 (tested in a mixture with another compound) | 89%
22 | N#Cc1c(Nc2ccc(N3CCOCC3)cc2)nc(SCC(=O)c2ccc(Br)cc2)nc1-c1ccccc1 | 113%
23 | CC(=O)Oc1cc(C(C)C)c(OCCN(C)C)cc1C | 110% and 104%
24 | COc1ccc2c(c1)C(=O)c1c-2c(=O)n(CCCCCCC(=O)NO)c2ccccc12 | 6.84% (active)
25 | C#C[C@]1(O)CC[C@H]2[C@@H]3CC=C4c5sc(-c6ccc(C)cc6)nc5CC[C@]4(C)[C@H]3CC[C@@]21C | 84.4%
26 | COc1cc(NC(=O)CCSc2nc3ccc(C)cc3c(=O)n2Cc2ccccc2)cc(OC)c1OC | 68.6%
27 | CCCCCCCCCCCCCCCCOc1ccccc1NC(=O)CC(C)=O | 111%
28 | COc1ccc(Cn2cc(C(=O)N=Nc3c(O)[nH]c4c(Cl)cccc34)nn2)cc1 | 98.6%
29 | COc1ccc(/C=C2\SC(=O)N(Cc3cc(=O)oc4ccc(OC)cc34)C2=O)cc1 | 46.6%
30 | COc1ccc(/C=C2\CCCC3=C2NC(N)=NC3c2ccc(OC)c(OC)c2)cc1OC (stereo not given) | -16.3% (active)
31 | CCOC(=O)NCCc1ccccc1 | 112%
32 | CC1CCC(C)N(C)C1 (stereo not given) | 105%
33 | CCOC(=O)C1=C(C)NC(C)=C(C(=O)OCC)C1 | 97.7% and 86.9%
34 | COc1cc(OC)cc(-c2ccc(-c3ccc(C(=N)N)cc3)s2)c1 | -81.3% (active)
35 | N#Cc1c(-c2ccc(F)cc2)nc(N/N=C/c2cccc(O)c2)nc1N1CCOCC1 | 81.1%
36 | COc1ncnc2c(-c3ccccc3)cn(COCc3ccccc3)c12 | 42.1%
37 | Cc1ccc(-c2nc([P+](c3ccccc3)(c3ccccc3)c3ccccc3)c(N3CCOCC3)o2)cc1 | -27.6% (active)
38 | CC(C)(C)c1ccc(OCCOC(=O)CBr)cc1 | 87.6%
39 | Cc1cc(N2CCOCC2)nc(N(CCCNc2ccnc3cc(Cl)ccc23)Cc2ccco2)n1 | 21.7%
40 | CN=S(=O)(NC(=O)c1ccc(Cl)cc1Cl)c1ccc(Br)s1 (stereo not given) | 88.3%
